# Columns and labels:
# Test in all cases: PBM; 200 nM protein, PBS
# Conditions in all cases: dsDNA, one strand shown
# HOXB9 [1] = molecular target: HOXB9 (Homo sapiens, UniProt P17482 171-250)
# HOXB9 [2] = molecular target: HOXB9 (Homo sapiens, UniProt P17482 171-250, R186Q)
# SIX6 = molecular target: T1, SIX6 (Homo sapiens, UniProt O95475 114-200, T139Q)
# T1 sequence: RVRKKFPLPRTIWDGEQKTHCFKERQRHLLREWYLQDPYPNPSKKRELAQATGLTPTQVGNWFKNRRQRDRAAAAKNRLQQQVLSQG
# NKX2-6 = molecular target: T2, NKX2-6 (Homo sapiens, UniProt A6NCS4 118-204, R150C)
# T2 sequence: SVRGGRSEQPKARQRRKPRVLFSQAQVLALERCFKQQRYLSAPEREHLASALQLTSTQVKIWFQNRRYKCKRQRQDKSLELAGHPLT
# HOXB6 = HOXB6 (Homo sapiens, UniProt P17509 132-218)
# Sequence of HOXB6 (P17509 132-218): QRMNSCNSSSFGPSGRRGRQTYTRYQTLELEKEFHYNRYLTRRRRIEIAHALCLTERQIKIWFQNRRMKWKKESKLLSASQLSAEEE
# CRX [3] = molecular target: CRX (Homo sapiens, UniProt O43186 26-111, R41L)
# Sequence of CRX (Homo sapiens, UniProt O43186 26-111, R41L) (O43186 26-111 R41L): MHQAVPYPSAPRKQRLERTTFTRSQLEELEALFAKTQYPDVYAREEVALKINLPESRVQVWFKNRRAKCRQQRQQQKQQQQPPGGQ
# NKX3-2 [4] = molecular target: NKX3-2 (Homo sapiens, UniProt P78367 192-278, P234S)
# Sequence of NKX3-2 (Homo sapiens, UniProt P78367 192-278, P234S) (P78367 192-278 P234S): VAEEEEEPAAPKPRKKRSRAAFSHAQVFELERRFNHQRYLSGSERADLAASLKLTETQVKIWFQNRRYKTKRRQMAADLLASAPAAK
# NKX3-2 [5] = molecular target: NKX3-2 (Homo sapiens, UniProt P78367 192-278)
# Sequence of NKX3-2 (Homo sapiens, UniProt P78367 192-278) (P78367 192-278): as the sequence (P78367 192-278 P234S) above, with S43P counted along it
# HOXC9 [6] = molecular target: HOXC9 (Homo sapiens, UniProt P31274 178-260)
# Sequence of HOXC9 (Homo sapiens, UniProt P31274 178-260) (P31274 178-260): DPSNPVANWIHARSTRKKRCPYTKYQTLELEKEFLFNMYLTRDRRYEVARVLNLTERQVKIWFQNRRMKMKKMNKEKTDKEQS
# HOXC9 [7] = molecular target: HOXC9 (Homo sapiens, UniProt P31274 178-260, R222W)
# Sequence of HOXC9 (Homo sapiens, UniProt P31274 178-260, R222W) (P31274 178-260 R222W): as the sequence (P31274 178-260) above, with R45W counted along it
# ALX1 [8] = molecular target: ALX1 (Homo sapiens, UniProt Q15699 118-204, L144V)
# Sequence of ALX1 (Homo sapiens, UniProt Q15699 118-204, L144V) (Q15699 118-204 L144V): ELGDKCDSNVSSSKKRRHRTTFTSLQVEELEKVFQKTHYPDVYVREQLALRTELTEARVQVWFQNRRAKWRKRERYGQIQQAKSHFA
# ALX1 [9] = molecular target: ALX1 (Homo sapiens, UniProt Q15699 118-204, L144R)
# Sequence of ALX1 (Homo sapiens, UniProt Q15699 118-204, L144R) (Q15699 118-204 L144R): as the sequence (Q15699 118-204 L144V) above, with V27R counted along it
# ALX1 [10] = molecular target: ALX1 (Homo sapiens, UniProt Q15699 118-204)
# Sequence of ALX1 (Homo sapiens, UniProt Q15699 118-204) (Q15699 118-204): as the sequence (Q15699 118-204 L144V) above, with V27L counted along it
# CRX [11] = molecular target: CRX (Homo sapiens, UniProt O43186 26-111, E42D)
# Sequence of CRX (Homo sapiens, UniProt O43186 26-111, E42D) (O43186 26-111 E42D): as the sequence (O43186 26-111 R41L) above, with L16R, E17D counted along it
# HOXC9 [12] = molecular target: HOXC9 (Homo sapiens, UniProt P31274 178-260, R193K)
# Sequence of HOXC9 (Homo sapiens, UniProt P31274 178-260, R193K) (P31274 178-260 R193K): as the sequence (P31274 178-260) above, with R16K counted along it
# Sequence of HOXB9 (Homo sapiens, UniProt P17482 171-250, R186Q) (P17482 171-250 R186Q): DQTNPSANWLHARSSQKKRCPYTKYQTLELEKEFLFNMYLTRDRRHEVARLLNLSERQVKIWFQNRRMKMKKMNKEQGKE
# Sequence of HOXB9 (Homo sapiens, UniProt P17482 171-250) (P17482 171-250): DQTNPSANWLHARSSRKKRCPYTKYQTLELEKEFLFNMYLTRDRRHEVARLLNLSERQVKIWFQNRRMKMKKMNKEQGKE
sequence,measurement,setting,value
AAGTAATC,binding signal,HOXB9 [1],"9.94 upbm affinity estimate (log intensity, higher = more binding, comparable within an allelic series)"
same,binding signal,HOXB9 [2],"9.94 upbm affinity estimate (log intensity, higher = more binding, comparable within an allelic series)"
GATACCCA,binding signal,SIX6,"11.2 upbm affinity estimate (log intensity, higher = more binding, comparable within an allelic series)"
ACGGGGTC,binding signal,NKX2-6,"9.58 upbm affinity estimate (log intensity, higher = more binding, comparable within an allelic series)"
AATACAAT,binding signal,HOXB9 [1],"10 upbm affinity estimate (log intensity, higher = more binding, comparable within an allelic series)"
same,binding signal,HOXB9 [2],"9.98 upbm affinity estimate (log intensity, higher = more binding, comparable within an allelic series)"
AATACCAT,binding signal,HOXB9 [1],"9.98 upbm affinity estimate (log intensity, higher = more binding, comparable within an allelic series)"
same,binding signal,HOXB9 [2],"9.96 upbm affinity estimate (log intensity, higher = more binding, comparable within an allelic series)"
same,binding signal,HOXB6,"10.3 upbm affinity estimate (log intensity, higher = more binding, comparable within an allelic series)"
AACATATG,binding signal,HOXB9 [1],"9.86 upbm affinity estimate (log intensity, higher = more binding, comparable within an allelic series)"
same,binding signal,HOXB9 [2],"9.84 upbm affinity estimate (log intensity, higher = more binding, comparable within an allelic series)"
AGGCAGTC,binding signal,NKX2-6,"9.73 upbm affinity estimate (log intensity, higher = more binding, comparable within an allelic series)"
ATGATTTA,binding signal,HOXB9 [1],"10.6 upbm affinity estimate (log intensity, higher = more binding, comparable within an allelic series)"
same,binding signal,HOXB9 [2],"10.4 upbm affinity estimate (log intensity, higher = more binding, comparable within an allelic series)"
ATTACGTC,binding signal,HOXB9 [1],"10 upbm affinity estimate (log intensity, higher = more binding, comparable within an allelic series)"
same,binding signal,HOXB9 [2],"10.2 upbm affinity estimate (log intensity, higher = more binding, comparable within an allelic series)"
CATTACTA,binding signal,HOXB9 [1],"10.6 upbm affinity estimate (log intensity, higher = more binding, comparable within an allelic series)"
same,binding signal,HOXB9 [2],"10.5 upbm affinity estimate (log intensity, higher = more binding, comparable within an allelic series)"
GGTCAACC,binding signal,NKX2-6,"9.62 upbm affinity estimate (log intensity, higher = more binding, comparable within an allelic series)"
GGCGATAA,binding signal,HOXB9 [1],"10.4 upbm affinity estimate (log intensity, higher = more binding, comparable within an allelic series)"
same,binding signal,HOXB9 [2],"10.3 upbm affinity estimate (log intensity, higher = more binding, comparable within an allelic series)"
AATTGCTA,binding signal,HOXB9 [1],"10.7 upbm affinity estimate (log intensity, higher = more binding, comparable within an allelic series)"
same,binding signal,HOXB9 [2],"10.6 upbm affinity estimate (log intensity, higher = more binding, comparable within an allelic series)"
AGGAATAA,binding signal,HOXB9 [1],"9.91 upbm affinity estimate (log intensity, higher = more binding, comparable within an allelic series)"
same,binding signal,HOXB9 [2],"9.78 upbm affinity estimate (log intensity, higher = more binding, comparable within an allelic series)"
AAGCAATA,binding signal,HOXB9 [1],"10.1 upbm affinity estimate (log intensity, higher = more binding, comparable within an allelic series)"
same,binding signal,HOXB9 [2],"10.1 upbm affinity estimate (log intensity, higher = more binding, comparable within an allelic series)"
AAATCTTA,binding signal,HOXB9 [1],"9.84 upbm affinity estimate (log intensity, higher = more binding, comparable within an allelic series)"
same,binding signal,HOXB9 [2],"9.77 upbm affinity estimate (log intensity, higher = more binding, comparable within an allelic series)"
CATAATCG,binding signal,HOXB9 [1],"10.5 upbm affinity estimate (log intensity, higher = more binding, comparable within an allelic series)"
same,binding signal,HOXB9 [2],"10.3 upbm affinity estimate (log intensity, higher = more binding, comparable within an allelic series)"
CGTTTAAA,binding signal,HOXB9 [1],"10.2 upbm affinity estimate (log intensity, higher = more binding, comparable within an allelic series)"
same,binding signal,HOXB9 [2],"9.99 upbm affinity estimate (log intensity, higher = more binding, comparable within an allelic series)"
TAACTTAA,binding signal,HOXB9 [1],"10.2 upbm affinity estimate (log intensity, higher = more binding, comparable within an allelic series)"
same,binding signal,HOXB9 [2],"10.1 upbm affinity estimate (log intensity, higher = more binding, comparable within an allelic series)"
ACATTACA,binding signal,HOXB9 [1],"10.6 upbm affinity estimate (log intensity, higher = more binding, comparable within an allelic series)"
same,binding signal,HOXB9 [2],"10.5 upbm affinity estimate (log intensity, higher = more binding, comparable within an allelic series)"
CGGATCAC,binding signal,SIX6,"11.1 upbm affinity estimate (log intensity, higher = more binding, comparable within an allelic series)"
CAAAGTGC,binding signal,NKX2-6,"11 upbm affinity estimate (log intensity, higher = more binding, comparable within an allelic series)"
CACCCCGC,binding signal,NKX2-6,"9.31 upbm affinity estimate (log intensity, higher = more binding, comparable within an allelic series)"
AATCAATA,binding signal,HOXB9 [1],"10.5 upbm affinity estimate (log intensity, higher = more binding, comparable within an allelic series)"
same,binding signal,HOXB9 [2],"10.4 upbm affinity estimate (log intensity, higher = more binding, comparable within an allelic series)"
GCATGCGC,binding signal,NKX2-6,"9.48 upbm affinity estimate (log intensity, higher = more binding, comparable within an allelic series)"
ATTTAATC,binding signal,HOXB9 [1],"10.8 upbm affinity estimate (log intensity, higher = more binding, comparable within an allelic series)"
same,binding signal,HOXB9 [2],"10.7 upbm affinity estimate (log intensity, higher = more binding, comparable within an allelic series)"
same,binding signal,CRX [3],"12.3 upbm affinity estimate (log intensity, higher = more binding, comparable within an allelic series)"
AGGTATCG,binding signal,SIX6,"11.1 upbm affinity estimate (log intensity, higher = more binding, comparable within an allelic series)"
AACAAATA,binding signal,HOXB9 [1],"10.1 upbm affinity estimate (log intensity, higher = more binding, comparable within an allelic series)"
same,binding signal,HOXB9 [2],"9.97 upbm affinity estimate (log intensity, higher = more binding, comparable within an allelic series)"
AGATACCC,binding signal,SIX6,"11.2 upbm affinity estimate (log intensity, higher = more binding, comparable within an allelic series)"
CATTTAAA,binding signal,HOXB9 [1],"10.7 upbm affinity estimate (log intensity, higher = more binding, comparable within an allelic series)"
same,binding signal,HOXB9 [2],"10.6 upbm affinity estimate (log intensity, higher = more binding, comparable within an allelic series)"
TACTGTAA,binding signal,HOXB9 [1],"10.2 upbm affinity estimate (log intensity, higher = more binding, comparable within an allelic series)"
same,binding signal,HOXB9 [2],"10.1 upbm affinity estimate (log intensity, higher = more binding, comparable within an allelic series)"
AACCCATT,binding signal,HOXB9 [1],"10.5 upbm affinity estimate (log intensity, higher = more binding, comparable within an allelic series)"
same,binding signal,HOXB9 [2],"10.4 upbm affinity estimate (log intensity, higher = more binding, comparable within an allelic series)"
ATATCTTC,binding signal,HOXB9 [1],"10 upbm affinity estimate (log intensity, higher = more binding, comparable within an allelic series)"
same,binding signal,HOXB9 [2],"9.91 upbm affinity estimate (log intensity, higher = more binding, comparable within an allelic series)"
TAAACTAA,binding signal,HOXB9 [1],"10.3 upbm affinity estimate (log intensity, higher = more binding, comparable within an allelic series)"
same,binding signal,HOXB9 [2],"10.1 upbm affinity estimate (log intensity, higher = more binding, comparable within an allelic series)"
GGTCTGCA,binding signal,NKX2-6,"9.86 upbm affinity estimate (log intensity, higher = more binding, comparable within an allelic series)"
ATAGATAA,binding signal,HOXB9 [1],"10.4 upbm affinity estimate (log intensity, higher = more binding, comparable within an allelic series)"
same,binding signal,HOXB9 [2],"10.4 upbm affinity estimate (log intensity, higher = more binding, comparable within an allelic series)"
GCAGCACC,binding signal,NKX2-6,"9.59 upbm affinity estimate (log intensity, higher = more binding, comparable within an allelic series)"
AAAGTGGT,binding signal,NKX2-6,"11.7 upbm affinity estimate (log intensity, higher = more binding, comparable within an allelic series)"
same,binding signal,NKX3-2 [4],"12.7 upbm affinity estimate (log intensity, higher = more binding, comparable within an allelic series)"
same,binding signal,NKX3-2 [5],"12.8 upbm affinity estimate (log intensity, higher = more binding, comparable within an allelic series)"
ATTAGAGG,binding signal,HOXC9 [6],"10.9 upbm affinity estimate (log intensity, higher = more binding, comparable within an allelic series)"
same,binding signal,HOXC9 [7],"10.2 upbm affinity estimate (log intensity, higher = more binding, comparable within an allelic series)"
CGCGGGCC,binding signal,NKX2-6,"9.38 upbm affinity estimate (log intensity, higher = more binding, comparable within an allelic series)"
same,binding signal,ALX1 [8],"6.41 upbm affinity estimate (log intensity, higher = more binding, comparable within an allelic series)"
same,binding signal,ALX1 [9],"6.28 upbm affinity estimate (log intensity, higher = more binding, comparable within an allelic series)"
same,binding signal,NKX3-2 [4],"10.4 upbm affinity estimate (log intensity, higher = more binding, comparable within an allelic series)"
same,binding signal,ALX1 [10],"6.3 upbm affinity estimate (log intensity, higher = more binding, comparable within an allelic series)"
same,binding signal,NKX3-2 [5],"10.4 upbm affinity estimate (log intensity, higher = more binding, comparable within an allelic series)"
GCTCTTAA,binding signal,HOXC9 [6],"11 upbm affinity estimate (log intensity, higher = more binding, comparable within an allelic series)"
same,binding signal,HOXC9 [7],"10.2 upbm affinity estimate (log intensity, higher = more binding, comparable within an allelic series)"
GATTAAGA,binding signal,CRX [11],"12.7 upbm affinity estimate (log intensity, higher = more binding, comparable within an allelic series)"
AAGTGGGG,binding signal,NKX2-6,"11.7 upbm affinity estimate (log intensity, higher = more binding, comparable within an allelic series)"
same,binding signal,NKX3-2 [4],"12.7 upbm affinity estimate (log intensity, higher = more binding, comparable within an allelic series)"
same,binding signal,NKX3-2 [5],"12.8 upbm affinity estimate (log intensity, higher = more binding, comparable within an allelic series)"
AAGTGCAC,binding signal,NKX2-6,"11.6 upbm affinity estimate (log intensity, higher = more binding, comparable within an allelic series)"
same,binding signal,NKX3-2 [4],"12.6 upbm affinity estimate (log intensity, higher = more binding, comparable within an allelic series)"
same,binding signal,NKX3-2 [5],"12.7 upbm affinity estimate (log intensity, higher = more binding, comparable within an allelic series)"
CATGGTAA,binding signal,HOXC9 [6],"10.9 upbm affinity estimate (log intensity, higher = more binding, comparable within an allelic series)"
same,binding signal,HOXC9 [12],"11 upbm affinity estimate (log intensity, higher = more binding, comparable within an allelic series)"

# — paper PMC11006913
